Several values for one entry are separate records, joined by “and”; a condition that tells them apart may be missing. Equal values may be shown once. Inconclusive results are not listed. Activity calls are given as the source filed them. Unless noted, calls come from the whole dose curve; as a rule, active = well fitted curve in the direction sought with a large enough effect; inconclusive = small, poorly fitted or top-dose-only effect, or another doubt; inactive = no such curve, though single readings can be large; an effect the other way counts as inactive or inconclusive.
Experiment: qHTS Assay for Identification of Small Molecule Agonists for Hypoxia Response Element Signaling Pathway (AID 914; active = well fitted activation curve with a large enough effect in the signal ratio, with a control signal flat, not every such curve was filed as active; the % refers to the signal ratio; note: potency is the fitted concentration of half-maximal effect; for activation: % of control where 0% means no effect)
Details: ME-180 (cervical carcinoma) HRE-bla reporter, beta-lactamase ratio, CoCl2, 17 h; activation: hits give high values
Summary of the method: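 HRE-bla ME-180 cells with beta-lactamase reporter under hypoxia response element, compounds with EC50 CoCl2 for 17 hours at 37 C. CCF4 substrate, 460nm/530nm emission ratio gave %Activity; AC50 from titration series.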
For COc1ncc2nc(-c3cccs3)c(=O)n(C)c2n1, the Potency was 2510 nM (active).
With C[C@@H]1CCC[C@H](C)N1NC(=O)c1ccc(Cl)c(S(N)(=O)=O)c1 the activation was -10.1% (inactive) and -0.309% (inactive).
For CN1CCN(c2ccnc(-c3ccc(N(C)C)cc3)n2)CC1, the activation was 1.71% (inactive).

Experiment: Cell Viability - LYMP2-001 (AID 921);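 note: cells exposed to compound for 24 h at 37 °C; 0% = DMSO only and full inhibition = tetraoctylammonium bromide control wells; nearly all actives have a fitted effect of over 70% in size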
Details: LYMP2-001 lymphoblastoid cell viability; series mostly up to 92.2 µM; activity change, negative = cytotoxic: at the top concentration
Summary of the method: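 Human lymphoblastoid LYMP2-001 cells, 2500 per well, in complete medium, treated 24 h at 37 C. Viability from cellular ATP by CellTiter-Glo luminescence; AC50 from Hill-equation fits of qHTS concentration-response.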
In the case of C=C(C)[C@H]1CC=C(C)C(=O)C1, the “activity change, negative = cytotoxic” value is reported as -9.65% (inactive).
For C=CC(C)(O)CCC=C(C)C (stereo not drawn), the “activity change, negative = cytotoxic” value was -14.2% (inactive).
In the case of COS(C)(=O)=O, the “activity change, negative = cytotoxic” value is reported as -2.75% (inactive).

Experiment: Confirmation and Secondary Assay for Modulators of Hemoglobin Beta Chain Splicing at IVS2 705 locus (AID 930);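 note: HeLa cells stably expressing the EGFP-705 splicing reporter; GFP fluorescence per well restored by corrected splicing of the IVS2-705 intron in EGFP; % of control where 0% means no effect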
Details: HeLa EGFP-705 splicing reporter, GFP fluorescence, 48 h; series mostly up to 38.3 µM; activation: at the top concentration
Summary of the method: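 HeLa cells stably carrying EGFP interrupted by mutant beta-globin intron 2 (IVS2-705) treated 2 days at 37C with compound; 500 nM antisense PNA as control. Correct splicing read as total peak GFP intensity per well by laser-scanning cytometry.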
With Oc1ccc2c(c1)OCC1(O)Cc3cc(O)c(O)cc3C21 (stereo not drawn) the “activation” value was 0.664% [at 46.1 µM] (inactive).
In the case of C[N+](C)(C)CC(O)CC(=O)O (stereo not drawn), the “activation” value is reported as -0.791% [at 46.1 µM] (inactive).
In the case of O=c1cc(-c2ccc(O)cc2)oc2cc(O[C@H]3OC(CO)C(O)C(O)C3O)cc(O)c12 (stereo partly drawn), the “activation” value is reported as 0.341% [at 46.1 µM] (inactive).
In the case of O=C(/C=C/c1ccc(O)c(O)c1)OC(Cc1ccc(O)c(O)c1)C(=O)O (stereo not drawn), the “activation” value is reported as 1.26% [at 46.1 µM] (inactive).
For C=C[C@](C)(O)CCC=C(C)C, the “activation” value was -0.0754% (inactive).
With C#C[C@]1(O)CCC2C3CCC4=C(CCC(=O)C4)C3CC[C@@]21C (stereo partly drawn) the “activation” value was 2.74% [at 46.1 µM] (inactive).
In the case of CC1(C)SC2C(NC(=O)Cc3ccccc3)C(=O)N2C1C(=O)O (stereo not drawn), the “activation” value is reported as -0.626% [at 46.1 µM] (inactive).
With C=C(NC(=O)C(=C)NC(=O)c1csc(C2=NC3c4csc(n4)C4NC(=O)c5csc(n5)C(C(C)(O)C(C)O)NC(=O)C5CSC(=N5)C(=CC)NC(=O)C(C(C)O)NC(=O)c5csc(n5)C3(CC2)NC(=O)C(C)NC(=O)C(=C)NC(=O)C(C)NC(=O)C(C(C)CC)NC2C=Cc3c(C(C)O)cc(nc3C2O)C(=O)OC4C)n1)C(N)=O (stereo not drawn) the “activation” value was 6.8% [at 46.1 µM] (inactive).
With COS(C)(=O)=O the “activation” value was 1.27% (inactive).
With CC(C)(S)[C@H](N)C(=O)O the “activation” value was -0.355% [at 46.1 µM] (inactive).
With NC(Cc1c[nH]c2ccccc12)C(=O)O (stereo not drawn) the “activation” value was 2.01% [at 46.1 µM] (inactive).
For COc1cc2c(cc1OC)C1Cc3ccc(OC)c(OC)c3CN1CC2 (stereo not drawn), the “activation” value was 0.0261% (inactive).
In the case of O=c1ccc2ccc(O)cc2o1, the “activation” value is reported as -0.0499% (inactive).
With CN1C(CC(=O)c2ccccc2)CCCC1CC(O)c1ccccc1 (stereo not drawn) the “activation” value was -0.17% [at 46.1 µM] (inactive).
With COc1ccc2ccc(=O)oc2c1 the “activation” value was -0.406% [at 46.1 µM] (inactive).
In the case of O=C(Cc1cccs1)NC1C(=O)N2C(C(=O)[O-])=C(C[n+]3ccccc3)CSC12 (stereo not drawn), the “activation” value is reported as 0.0246% [at 46.1 µM] (inactive).

Experiment: MultiTox-Fluor Cytotoxicity Assay - LYMP1-001 - Dead Cells (AID 946);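 note: cells exposed to compound for 16 h; 0% = DMSO and 100% = tetraoctylammonium bromide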
Details: LYMP1-001 lymphoblastoid cells, dead-cell protease fluorescence; series mostly up to 92.2 µM; cytotoxicity (dead cells): at the top concentration
Summary of the method: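 LYMP1-001 lymphoblastoid cells (2500/well) treated 16 h at 37 C. Dead-cell protease cleavage of bis-AAF-R110 read at Ex/Em 485/520. Normalized to DMSO and 15 uM tetraoctylammonium bromide; AC50 from Hill fits.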
For C=C(C)[C@H]1CC=C(C)C(=O)C1, the “cytotoxicity (dead cells)” value was -15.7% (inactive).
In the case of C=CC(C)(O)CCC=C(C)C (stereo not drawn), the “cytotoxicity (dead cells)” value is reported as 3.78% (inactive).
For COS(C)(=O)=O, the “cytotoxicity (dead cells)” value was 4.5% (inactive).

Experiment: MultiTox-Fluor Cytotoxicity Assay - LYMP1-001 - Live Cells (AID 947);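 note: 0% = DMSO only and full inhibition = tetraoctylammonium bromide control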
Details: LYMP1-001 lymphoblastoid cells, live-cell protease fluorescence viability; series mostly up to 92.2 µM; activity change, negative = cytotoxicity: at the top concentration
Excerpt: NIH Chemical Genomics Center [NCGC]
NIH Molecular Libraries Screening Centers Network [MLSCN]
National Institutes of Environmental Health Sciences [NIEHS]
National Toxicology Program [NTP]
We have developed a 1536-well cell-based assay for quantitative high throughput screening (qHTS) against a number of cell lines to determine in vitro cytotoxicity of small molecules. This particular assay uses a human lymphoblastoid cell line (LYMP1-001) purchased from Coriell Institute.
NCGC Assay Protocol Summary:
The MultiTox-Fluor Cytotoxicity Assay (Promega) is a homogeneous method to simultaneously measure the relative number of live and dead cells in culture by detecting changes in cell membrane integrity. There are two fluorogenic peptide substrates in the assay reagent. Viable cells are determined when the cell-permeant substrate (GF-AFC) enters the cell and is cleaved by protease from live cells resulting in liberated fluorophore. This live-cell protease activity restricted to viable cells is proportional to cell number. The dead cells are determined by using fluorogenic cell-impermeant peptide substrate (bis-AAF-R110) which cleaved by dead cell proteases leaking from damaged cell membrane.
Using the MultiTox-Fluor Cytotoxicity Assay, the relative number of live cells was measured in the lymphoblastoid cell line with complete culture medium following compound treatment for 16 hours. The assay was performed in opaque black Kalypsys 1536-well plates. In the screen, tetraoctylammonium bromide was used as positive control. Library compounds were measured for their ability to cause acute toxicity in the cell line, as reflected by a decrease in live cell protease activity, in a concentration-dependent manner. […] AC50 values were determined from concentration-response data modeled with the standard Hill equation.
qHTS protocol for MultiTox-Fluor Cytotoxicity assay
[Step] [Parameter] [Value] [Description]
1. Reagent; 5 uL; 2500 lymphoblastoid cells/well
2. Time; 5 hr; 37 C incubation
4. Controls; 23 nL; Tetraoctylammonium bromide 6.4pM to 92 uM
5. Time; 16 hr; 37 C incubation
6. Reagent; 5 uL; MuliTox-Fluor Assay reagent
7. Time; 60 min; Room Temperature
8. Detection; live-cell fluorescence (Ex/Em=405/510); EnVision plate reader
Keywords: cell viability, cytotoxicity, lymphoblastoid cell line, fluorescence, NTPHTS, NTPHTS_NCGC, NIEHS, EPA, DSSTox, MLSMR, MLSCN, NIH Roadmap, qHTS, NCGC
In the case of C=C(C)[C@H]1CC=C(C)C(=O)C1, the “activity change, negative = cytotoxicity” value is reported as -13.8% (inactive).
In the case of C=CC(C)(O)CCC=C(C)C (stereo not drawn), the “activity change, negative = cytotoxicity” value is reported as 3.76% (inactive).
With COS(C)(=O)=O the “activity change, negative = cytotoxicity” value was 3.46% (inactive).

Reference: PubChem BioAssay (NCATS)
